NR2F2 inh = NR2F2 transcriptional activity inhibitors, primary screen, cell-based, luciferase reporter, HEK293T, luminescence. COUP transcription factor 2 (Homo sapiens), P24468. HEK293T NGFI-A luciferase reporter. inhibition, % at 8.6 µM. 370,000 compounds, 0.7% hits. AID 686940, 2013;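 active = inhibition above a per-plate cutoff, mean inhibition of test wells between control levels plus 3 SD, cut at about 38% in these data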;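 note: cells cotransfected with COUP-TFII expression vector driving the NGFI-A reporter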
Target sequence (P24468 whole entry, looked up): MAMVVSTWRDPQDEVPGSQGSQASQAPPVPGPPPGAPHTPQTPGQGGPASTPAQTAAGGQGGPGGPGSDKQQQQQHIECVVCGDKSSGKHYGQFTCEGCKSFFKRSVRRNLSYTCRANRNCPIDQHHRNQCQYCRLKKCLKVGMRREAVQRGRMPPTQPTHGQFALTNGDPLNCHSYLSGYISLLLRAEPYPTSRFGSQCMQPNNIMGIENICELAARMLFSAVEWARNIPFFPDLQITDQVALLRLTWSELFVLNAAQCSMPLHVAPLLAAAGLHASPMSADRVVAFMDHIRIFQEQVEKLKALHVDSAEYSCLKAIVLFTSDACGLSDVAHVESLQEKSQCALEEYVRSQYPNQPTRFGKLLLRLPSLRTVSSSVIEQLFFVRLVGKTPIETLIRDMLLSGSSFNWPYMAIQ
GalR3 antagonist = GalR3 antagonists in HEK293 cells, primary screen, cell-based, fluorescence readout | HEK293 GalR3-CNG cAMP membrane potential fluorescence; galR3 body fused to GalR1 C-terminus | inhibition, % at 3 µM | AID 651719, 2012 | Galanin receptor type 3 (Homo sapiens), O60755 | 360,000 compounds, 0.44% hits;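 active = inhibition above the screen-wide average plus 3 SD, cut at about 13% in these data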;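 note: forskolin and galanin both at EC90 stimulate the cells; cAMP rise reported by CNG channel membrane potential dye signal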
Target sequence (O60755 1-299 limits assumed): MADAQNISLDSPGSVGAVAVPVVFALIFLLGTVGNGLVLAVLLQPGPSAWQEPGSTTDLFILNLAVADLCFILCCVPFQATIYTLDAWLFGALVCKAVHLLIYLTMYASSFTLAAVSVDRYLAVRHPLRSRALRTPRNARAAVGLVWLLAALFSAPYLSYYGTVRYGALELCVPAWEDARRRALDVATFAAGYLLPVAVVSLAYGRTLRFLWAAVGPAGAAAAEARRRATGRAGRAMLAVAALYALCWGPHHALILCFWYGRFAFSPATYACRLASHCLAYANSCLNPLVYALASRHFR
Gli-Sufu antag = Gli-Sufu pathway antagonists, primary screen, luciferase luminescence, Sufu-KO-LIGHT cells, uHTS; Sufu-KO-LIGHT fibroblasts, Gli luciferase reporter luminescence; inhibition, % at 5 µM; 340,000 compounds, 0.74% hits;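 active = inhibition above about 55%, limit read from the data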
HIV Env fusion = inhibitors of HIV-1 Env-driven cell-cell fusion, primary screen, HeLa-JRFL effector, CEM21 target cells, luciferase; 360,000 compounds, 1.1% hits; inhibition, % at 12.3 µM;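 active = mean replicate inhibition score of at least 50 and every replicate individually at or above 50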
aDG glyco act = activators of alpha-DG glycosylation, primary screen, uHTS, Pro5-aDG cells, AlphaScreen; alpha-DG glycosylation AlphaScreen (IIH6); 0% Pro5, 100% B10-LARGE cell signal; activation, % at 10 µM; 360,000 compounds, 0.22% hits; AID 624168, 2012;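 active = activation of at least 8% versus controls, or a plate z-score of at least 8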;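 note: Pro5 are CHO cells carrying HIG-tagged alpha-DG that lacks glycosylation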
VP16 Luc counter = Gal4-VP16 luciferase reporter inhibitors, counter-screen for COUP-TFII antagonist project, cell-based, luminescence, HEK293. inhibition, % at 8.5 µM. 2,500 compounds, 25% hits. shares compounds with NR2F2 inh; in the data active = inhibition above about 13%
NR2F2 inh conf = NR2F2 transcriptional activity inhibitors, confirmation, cell-based, luciferase reporter, HEK293, triplicate; shares compounds with NR2F2 inh; HEK293 NGFI-A luciferase reporter, luminescence; inhibition, % at 8.5 µM; 2,500 compounds, 45% hits; AID 687008, 2013;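 active = mean inhibition over three repeats above a set limit taken from the earlier primary screen, cut at about 38% in these data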
Numbers stand for hits; i = inactive; ? = inconclusive; nt = no result shown; ! = not confirmed by another sample. Only some compounds are listed: those with a hit (about 2.1% of all), similar ones and a draw of the others.

SMILES | NR2F2 inh | GalR3 antagonist | Gli-Sufu antag | HIV Env fusion | aDG glyco act | VP16 Luc counter | NR2F2 inh conf
Cc1c(/C(O)=C2\C(=O)C(=O)N(CCN(C)C)C2c2ccco2)cnn1-c1ccccc1 (configuration not stated) | i | i | i | i | i | nt | nt
COc1ccc(-c2cnc3c(NC(C)=O)cc(-c4cccc(NS(C)(=O)=O)c4)cn23)cc1OC | 98.8 | i | nt | i | i | i | i
COc1ccc(-c2cnc3c(c2)C(=O)N([C@@H](C)CO)C[C@@H](C)[C@@H](CN(C)C(=O)C2CCC2)O3)cc1 | nt | nt | nt | i | nt | nt | nt
O=S(=O)(c1ccc(F)c(F)c1F)N1CCN(c2ncnc3sccc23)CC1 | 40 | i | i | nt | i | i | i
COc1ccc(CN2CCN(Cc3ccc4ccccc4c3)CC2)cc1OC | 40.6 | i | i | i | i | i | i
COc1ccc(-c2ccc(C(=O)NCc3ccc(F)c(F)c3)c3occc23)c(C)c1 | i | i | nt | i | i | nt | nt
C[C@H](CO)N1C[C@H](C)[C@H](CN(C)Cc2ccccc2)Oc2ccc(NC(=O)Nc3ccc(C(F)(F)F)cc3)cc2C1=O | nt | nt | nt | i | nt | nt | nt
COc1cc(-c2cnc3c(NC(C)=O)cc(-c4ccc(N5CCN(C)CC5)cc4)cn23)cc(OC)c1OC | 40.9 | i | nt | i | i | i | i
Cc1ccc(OCCCC(=O)Nc2ccc(Cl)c(S(=O)(=O)N3CCOCC3)c2)cc1 | 56.9 | i | i | i | i | i | i
CCN1CCc2c(sc(NC(=O)c3ccc(S(=O)(=O)N4CCOCC4)cc3)c2C(=O)OC)C1 | i | i | i | nt | i | nt | nt
COc1cc(-c2cnc3c(NC=O)cc(-c4ccc(N5CCN(C)CC5)cc4)cn23)cc(OC)c1OC | i | i | nt | i | i | nt | nt
C[C@H](CO)N1C[C@H](C)[C@@H](CN(C)C(=O)c2ccccc2)OCCCC[C@H](C)Oc2ccc(NC(=O)Nc3ccc(C(F)(F)F)cc3)cc2C1=O | nt | nt | nt | i | nt | nt | nt
C[C@@H]1CCCCO[C@H](CN(C)C(=O)Cc2ccccc2)[C@H](C)CN([C@@H](C)CO)C(=O)c2cc(NC(=O)Cc3ccccc3)ccc2O1 | nt | nt | nt | i | nt | nt | nt
CCOc1ccc(-c2cc(CCCC(=O)NCc3ccco3)no2)cc1 | 43 | nt | i | i | i | i | i
COc1ccc(NC(=O)C2Cc3c(-c4ccc(Cl)cc4)ccnc3O2)cc1OC (configuration not stated) | 64 | i | nt | i | i | i | 54
CCCCCCCCOC(=O)c1c(CSC(=N)N)n(C)c2cc(Br)c(OC(C)=O)cc12 | i | i | i | ? | i | nt | nt
COc1ccc(/C=N/Nc2cc(C)nc(-n3nc(C)cc3C)n2)cc1 | i | i | i | i | i | nt | nt
COc1cccc2c1C(=O)c1c(O)c3c(c(O)c1C2=O)C[C@](O)(C(C)=O)C[C@H]3O[C@@H]1C[C@@H](N)[C@@H](O)[C@@H](C)O1 | 54.9 | i | 55.6 | i | i | 36.0 | 47.1
CCOc1ccccc1C=NNC(=O)C(=O)NN=Cc1ccccc1OCC | i | i | i | i | i | nt | nt
C=C1C(=O)C23C(O)C1CCC2C12CCCC(C)(COC(C)=O)C1C(O)C3(O)OC2 (configuration not stated) | 48 | i | i | i | i | 77 | 52
Nc1cc(S(=O)(=O)N2CCCCC2)ccc1N1CCOCC1 | i | i | i | i | i | nt | nt
O=C(c1ccccc1)C1CCN(c2ncnc3sccc23)CC1 | 74 | nt | nt | nt | nt | i | 62
COCCC(=O)N1CCc2ccc(NC(=O)c3ccc(C(F)(F)F)cc3)cc2C1 | 37.8 | i | i | i | i | i | i
COc1cc(SC)ccc1C(=O)Nc1nc2ccccc2[nH]1 | 99.5 | i | 93.2 | 92.5 | i | 96.3 | 108.5
Cc1c(C)c2c(OCC(=O)NCc3ccccn3)cc3c(c2oc1=O)CCC(C)(C)O3 | i | i | i | nt | i | nt | nt
SMILES | NR2F2 inh | GalR3 antagonist | Gli-Sufu antag | HIV Env fusion | aDG glyco act | VP16 Luc counter | NR2F2 inh conf
CCN(CC)c1ccc(/C=N/NC(=O)c2ccco2)c(O)c1 | i | i | i | i | i | nt | nt
O=C(/C=C/c1ccc(Cl)cc1)Nc1ccc(CN2CCOCC2)cc1 | 57 | i | i | i | i | i | i
CCCCC(=O)c1ccc(O)cc1O | 103 | i | i | nt | i | i | i
COc1ccc(NC(=O)C2CCN(c3nc(C)cc(C)n3)CC2)cc1 | i | i | i | i | i | nt | nt
N#Cc1cc2ccccc2nc1SCC(=O)Nc1ccc(S(=O)(=O)N2CCCC2)cc1 | 39 | i | i | nt | i | i | i
C[C@H](CO)N1C[C@H](C)[C@H](CN(C)C(=O)Cc2ccccc2)OCCCC[C@H](C)Oc2ccc(NC(=O)CCC(F)(F)F)cc2C1=O | nt | nt | nt | i | nt | nt | nt
Cc1c(CCC(=O)N[C@@H](CCCNC(N)=O)C(=O)O)c(=O)oc2cc3oc4c(c3cc12)CCCC4 | 53.0 | i | i | i | i | 28.6 | i
Cc1cnc(NC(=O)CSc2ccc(Cl)cc2)s1 | i | i | i | i | i | nt | nt
O=C(c1cc2ccccc2o1)N1CCN(C/C=C/c2ccccc2)CC1 | 38 | i | i | i | i | i | i
COc1ccc(/C=C/C(=O)Nc2ccccc2C)cc1S(=O)(=O)N1CCOCC1 | 48 | i | i | i | i | i | i
O=C(CCCSc1ccccc1)Nc1ccc(Cl)c(S(=O)(=O)N2CCOCC2)c1 | 39.5 | i | i | i | i | i | i
Cn1nnnc1SCc1nc2scc(-c3ccc(Cl)cc3)c2c(=O)[nH]1 | 46 | i | i | i | i | i | i
Cn1c(=O)c2c(nc(Br)n2Cc2ccccc2Cl)n(C)c1=O | i | i | i | nt | i | nt | nt
CCCc1cn(CC[C@H]2CC[C@H](NC(=O)C3CCOCC3)[C@H](CO)O2)nn1 | nt | nt | nt | i | nt | nt | nt
COc1ccc(S(=O)(=O)Nc2cc(Sc3ncn[nH]3)c(O)c3ccccc23)cc1 | 67 | i | nt | nt | nt | 13 | i
CCC(=O)N1CCCc2cc(S(=O)(=O)N3CCN(c4ccccc4F)CC3)ccc21 | 50 | nt | i | 41 | i | i | i
COc1ccc(S(=O)(=O)Nc2ccc(O)c(Sc3ncn[nH]3)c2)cc1 | i | i | i | nt | i | nt | nt
CO[C@H]1CN(C)C(=O)c2cc(NC(=O)CC(F)(F)F)ccc2OC[C@H](C)N(CCC(F)(F)F)C[C@@H]1C | nt | nt | nt | i | nt | nt | nt
O=C1C2C3C=CC(C3)C2C(=O)N1c1ccc(N2CCN(c3ccccn3)CC2)c([N+](=O)[O-])c1 (configuration not stated) | 42 | i | i | i | i | i | i
CCCCC(NC(=O)Cc1c(C)c2cc3c4c(oc3cc2oc1=O)CCCC4)C(=O)O (configuration not stated) | i | i | i | i | i | nt | nt
Cc1ccc(NC(=O)/C=C/c2ccc(S(=O)(=O)N3CCOCC3)cc2)cc1S(=O)(=O)N(C)C | 49 | i | i | i | i | i | 44
COc1ccc(OCCNC(=O)c2ccc3nc(C)c(N(C)C(=O)CCc4ccccc4)n3c2)cc1 | 85.2 | i | nt | i | i | i | i
CN=c1scc(-c2cccs2)n1/N=C/c1ccccc1O | 94 | i | 81 | 57 | i | 88 | 108
Cc1ccc(S(=O)(=O)Nc2ccc3c(c2)CC(=O)N([C@H](C)CO)C[C@@H](C)[C@@H](CN(C)S(=O)(=O)c2ccccc2)O3)cc1 | nt | nt | nt | i | nt | nt | nt

Bioassay records (PubChem)
